Experimental data taken from ChEMBL document CHEMBL3988442, “University of Dundee, Small-Polar-MMV Screening Library” (2021).

Experiments:
[1] = target: T1, Aspartate--tRNA(Asp/Asn) ligase (Mycobacterium tuberculosis (strain ATCC 25618 / H37Rv)) (UniProt P9WFW3); test: Assay for Asp RNA synthetase-1 from Mycobacterium tuberculosis; format: functional; parameters: scale not given: direction of the effect not stated beside the values; settings: 30 µM; further: in the data most compounds retested in dose-response had high values
T1 sequence (whole entry): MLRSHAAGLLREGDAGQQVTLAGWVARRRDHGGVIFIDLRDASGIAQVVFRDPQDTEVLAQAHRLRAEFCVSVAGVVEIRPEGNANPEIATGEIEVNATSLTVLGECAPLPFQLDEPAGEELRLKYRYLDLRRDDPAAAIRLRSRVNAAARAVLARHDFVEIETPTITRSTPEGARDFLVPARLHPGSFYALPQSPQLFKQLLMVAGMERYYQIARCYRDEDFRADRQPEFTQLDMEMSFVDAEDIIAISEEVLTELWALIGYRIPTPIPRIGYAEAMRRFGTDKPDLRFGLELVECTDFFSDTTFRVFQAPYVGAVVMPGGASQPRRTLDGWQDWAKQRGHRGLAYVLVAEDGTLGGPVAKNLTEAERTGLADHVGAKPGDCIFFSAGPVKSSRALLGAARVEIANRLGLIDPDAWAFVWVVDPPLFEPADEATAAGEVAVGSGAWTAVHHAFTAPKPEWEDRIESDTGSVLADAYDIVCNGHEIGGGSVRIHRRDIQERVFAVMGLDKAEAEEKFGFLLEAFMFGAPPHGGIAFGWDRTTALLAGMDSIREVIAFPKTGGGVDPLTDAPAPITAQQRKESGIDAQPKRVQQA

[2] = target: Shiga toxin 2 (Escherichia coli O157:H7) (UniProt P09385+P09386); test: E. coli 0.157:H7 Shiga Toxin SOP - stx2 screening assay; format: functional; parameters: scale not given: direction of the effect not stated beside the values; settings: 30 µM

**Q.** How did the Percent Effect [1] turn out when COCCNC(=O)[C@@H]1CC[C@@H]2[C@@H](CCN2Cc2cnn(C)c2)O1 was run?
**A.** The Percent Effect was 2.71%.

**Q.** And the Percent Effect [2]?
**A.** The Percent Effect was -20.8%.

**Q.** What does the source list for COc1ccccc1C(O)CNCc1c(C(C)C)nn(C)c1N(C)C (centres undefined)?
**A.** Percent Effect [1]: -6.86%; Percent Effect [2]: 9.26%

**Q.** Which Percent Effect [1] does the source give for O=C1C(NCc2nnc3n2CCCC3)CCN1c1ccccc1 (centres undefined) here?
**A.** Its Percent Effect is -1.97%.

**Q.** And the Percent Effect [2]?
**A.** Its Percent Effect is -28.4%.

**Q.** How did the Percent Effect [1] turn out when O=C(c1ccccc1-c1ccccc1)N1CCOC2(CNCCOC2)C1 (centres undefined) was run?
**A.** The Percent Effect was 1.51%.

**Q.** And the Percent Effect [2]?
**A.** Its Percent Effect is -1.85%.

**Q.** Which results are given for CC(O)CN1CCC(CNCc2cccc(Br)c2)CC1 (centres undefined)?
**A.** Percent Effect [1]: -1.97%; Percent Effect [2]: 18.9%

**Q.** Which Percent Effect [1] does the source give for Cc1cccc(-n2ncc(C(=O)N3CCn4c(C)nnc4C3)c2C)c1 here?
**A.** The Percent Effect was 3.68%.

**Q.** And the Percent Effect [2]?
**A.** The Percent Effect was 32.6%.

**Q.** Which results are given for CCc1ccc(-n2c(=O)[nH]c3nc(N4CCSCC4)ncc3c2=O)cc1?
**A.** Percent Effect [1]: 15.3%; Percent Effect [2]: -13.5%

**Q.** How did the Percent Effect [1] turn out when Cc1ccsc1CNc1cc(N2CCCC2CO)ncn1 (centres undefined) was run?
**A.** Its Percent Effect is 3.04%.

**Q.** And the Percent Effect [2]?
**A.** Its Percent Effect is -22.2%.

**Q.** How did the Percent Effect [1] turn out when CN(C(=O)Cc1ccc(NC(=O)NC2CCC2)cc1)c1ccccc1 was run?
**A.** Its Percent Effect is -0.27%.

**Q.** And the Percent Effect [2]?
**A.** The Percent Effect was -9.88%.

**Q.** For Cc1cc(NS(=O)(=O)c2ccccc2F)ccc1-n1cccc1C(=O)O, which Percent Effect [1] is on record?
**A.** Its Percent Effect is 6.98%.

**Q.** What about the Percent Effect [2] of the same compound?
**A.** Its Percent Effect is 0.354%.

**Q.** Which Percent Effect [1] does the source give for CCc1sc(-c2nnc(CNCCn3cc(C)cn3)o2)cc1C here?
**A.** Its Percent Effect is 2.52%.

**Q.** What about the Percent Effect [2] of the same compound?
**A.** The Percent Effect was -107%.

**Q.** Which results are given for CC(C)S(=O)(=O)NCC1CCCN(C(=O)c2ccc3c(c2)OCCO3)C1 (centres undefined)?
**A.** Percent Effect [1]: 6.79%; Percent Effect [2]: -18.1%

**Q.** CC(C)(C)n1ncc2c1NC(=O)CC2c1ccsc1 (centres undefined) was tested. Which Percent Effect [1] did it give?
**A.** The Percent Effect was 2.57%.

**Q.** And the Percent Effect [2]?
**A.** The Percent Effect was -10.8%.

**Q.** How did the Percent Effect [1] turn out when Cc1ccc(OCC(=O)NCc2ccccc2F)nc1 was run?
**A.** The Percent Effect was -0.524%.

**Q.** And the Percent Effect [2]?
**A.** Its Percent Effect is -8.96%.

**Q.** CCOCCCNc1nc(O)cc(C2CC(=O)N(C)C2)n1 (centres undefined) was tested. Which Percent Effect [1] did it give?
**A.** The Percent Effect was -1.77%.

**Q.** And the Percent Effect [2]?
**A.** The Percent Effect was -22.7%.

**Q.** How did the Percent Effect [1] turn out when Cc1ncsc1C(=O)NCCOc1ncc(Cl)cc1Cl was run?
**A.** Its Percent Effect is 3.06%.

**Q.** And the Percent Effect [2]?
**A.** Its Percent Effect is -33.3%.

**Q.** With CCn1cc(CN2CCCN(C(=O)C3=NN(C)C(=O)CC3)CC2)cn1 as the compound, how does the Percent Effect [1] read?
**A.** The Percent Effect was 0.98%.

**Q.** And the Percent Effect [2]?
**A.** Its Percent Effect is 10.4%.
